# Measured values published in ChEMBL document CHEMBL4513146, “CO-ADD screening of Karazin Kharkiv National University (Ukraine) compounds”.
# Entries with a potency or affinity are not part of this list.
# Legend:
# [1] = tested on: Staphylococcus aureus; settings: Concentration 32 ug.mL-1;; ASSAY_TEST Inhibition of Bacterial Growth; detection method Absorption (OD600); MEDIA CAMHB; plate type 384well; NBS; CORNING #3640; time 18 hr
# [2] = tested on: Escherichia coli; settings: Concentration 32 ug.mL-1;; ASSAY_TEST Inhibition of Bacterial Growth; detection method Absorption (OD600); MEDIA CAMHB; plate type 384well; NBS; CORNING #3640; time 18 hr
Compound,Inhibition [1] [%],Inhibition [2] [%]
Cc1ccccc1CN(c1cccc(F)c1)S(=O)(=O)c1ccc2nncn2c1,-9.31,-3.51
Cc1cc(C)cc(Nc2nc(C)cc3nn(CC(=O)Nc4ccc(C)c(F)c4)c(=O)n23)c1,9.64,-0.61
Cc1ccc(C(=O)CSc2nnc3c(=O)n(-c4ccc(F)cc4)ccn23)c(C)c1,7.85,-6
Cc1nc(-c2ccccc2)cc2nn(CC(=O)Nc3ccc4c(c3)OCO4)c(=O)n12,14.7,-4.44
O=C(Cn1nc2c(N3CCOCC3)nc3ccccc3n2c1=O)Nc1ccccc1Br,3.23,-2.52
CCc1ccccc1NC(=O)CSc1nnc2ccc(C(=O)Nc3cccc(F)c3)cn12,19.17,1.35
COc1ccc(Cl)cc1NC(=O)CSc1nc2ccccc2n2cnnc12,12.82,5.77
Cc1ccc(-c2ccc3nn(CC(=O)Nc4ccc(Cl)c(C(F)(F)F)c4)c(=O)n3n2)cc1C,-0.53,-10.28
O=S(=O)(c1cccn2cnnc12)N(Cc1cccc(Cl)c1)c1cc(F)cc(F)c1,17.81,-3.49
Cc1ccc(Oc2nc3ccccc3n3c(=O)n(CC(=O)Nc4ccccc4C(F)(F)F)nc23)cc1,11.78,1.07
CN(C)c1nc2ccccc2n2c(=O)n(CC(=O)Nc3ccc4c(c3)OCO4)nc12,1.33,1.96
CCc1ccccc1Sc1nccn2c(=O)n(CC(=O)Nc3cccc(C)c3)nc12,2.29,-6.79
Cc1cc(C)cc(N(Cc2ccccc2F)S(=O)(=O)c2cccn3c(C)nnc23)c1,15.31,-0.2
O=C(Cn1nc2ccc(Sc3cccc(F)c3)nn2c1=O)Nc1cccc(C(F)(F)F)c1,5.63,-8.75
CCCCn1c(=O)c2sccc2n2c(CCC(=O)NCCC34CC5CC(CC(C5)C3)C4)nnc12,7.09,0.44
CCCCN(CC)c1ccc2nnc(CCc3nc(-c4ccc5c(c4)OCO5)no3)n2n1,-15.7,1.35
O=c1c2sccc2n2c(SCc3cccc(C(F)(F)F)c3)nnc2n1Cc1ccc(F)cc1,9.81,-1.38
